These results are taken from PubChem BioAssay (Tox21).

Where “and” joins values, the source holds several entries; their conditions need not be identical. Identical values can stand only once. Inconclusive results are not listed. Calls of active or inactive are those of the source. The call rests on the fitted dose curve.
On the % scale 0 is the no-effect control and ±100 the full control effect; potency means the concentration at half of the fitted maximal effect.

This experiment is described as follows: qHTS assay to identify small molecule agonists of the NFkB signaling pathway - cell viability counter screen (AID 1159515). Further: nearly all actives have a fitted effect of over 55% in size. Conditions: NFkB-bla ME-180 viability, CellTiter-Glo luminescence, 5 h; series mostly up to 61 µM; activity, negative = cytotoxic: at the top concentration. From the text:
National Center for Advancing Translational Sciences [NCATS]
NIH Chemical Genomics Center [NCGC]
U.S. Environmental Protection Agency [EPA]
National Institutes of Environmental Health Sciences [NIEHS]
National Toxicology Program [NTP]
U.S. Food and Drug Administration [FDA]
Transcription factors and their stimulated target gene expression play pivotal roles across many cellular processes including responses to environmental stimuli. Proper regulation of associated pathways is critical to maintain cell health and function. Constitutive activation of transcription factor pathways has been implicated in tumors as it may block cellular functions such as apoptosis and lead to invasion and metastasis. One important transcription factor that stimulates gene expression in response to cytokines, UV radiation, and other stimuli is nuclear factor-kappa B (NFkB). To measure activation of the NFkB pathway, the CellSensor NFkB-bla ME-180 cell line (Life Technologies, Carlsbad, CA) that stably expresses beta-lactamase reporter gene under the regulation of a NF-kB response element was used. This assay allows measurement of the NFkB pathway activity induced by compounds in a ME-180 cell line. This system quantitates NF-kB activity using a FRET-based assay system where beta-lactamase expression disrupts FRET, allowing for fluorescent measurement of activity. This cell line has been used to screen the Tox21 10K compound library and to identify compounds that induce the NFkB pathway activity. The cytotoxicity of the Tox21 compound library against the NFkB-bla ME-180 cell line was tested in parallel by measuring cell viability using the CellTiter-Glo assay in the same wells.
Tox21 Assay Protocol Summary:
NFkB-bla ME-180 cells were dispensed at 2,000 cells/6 uL of assay medium per well into black wall/clear-bottom 1536-well plates using a Multidrop Combi (ThermoFisher Scientific, Waltham, MA) dispenser. After the assay plates were incubated at 37 C and 5% CO2 for an overnight, 23 nL of compounds dissolved in DMSO, positive controls or DMSO only was transferred to the assay plate by a Pintool station (Kalypsys, San Diego, CA). The assay plates were incubated at 37 C and 5% CO2 for 5 hr. One uL of LiveBLAzer B/G FRET substrate (Life Technologies) was added using a Flying Reagent Dispenser (Aurora Discovery, San Diego, CA) and the plates were incubated at room temperature for 1.5 hr. Fluorescence intensity (405 nm excitation, 460 nm and 530 nm emissions) was measured using an Envision plate reader (PerkinElmer, Shelton, CT). For cytotoxicity, 3 ul/well of CellTiter-Glo reagent was added into the assay plates using an FRD. After 30 min incubation at room temperature, the luminescence intensity was measured using a ViewLux plate reader (PerkinElmer).
As to `FC(F)OC(F)(F)C(F)Cl` (stereo not given), the “activity, negative = cytotoxic” value was 2.42% (inactive).

Consider `NP(N)(=O)NC(=O)c1ccc(F)cc1`, for which the “activity, negative = cytotoxic” value was 3.1% (inactive).

Take `CCCCCl`: the “activity, negative = cytotoxic” value was -0.945% [at 78.8 µM] (inactive).

Regarding `CC(C)CCCCCCCOC(=O)c1ccccc1C(=O)OCCCCCCCC(C)C`, the “activity, negative = cytotoxic” value is 0.697% (inactive).

`ClCc1ccccc1Cl`: the “activity, negative = cytotoxic” value is 0.492% [at 78.8 µM] (inactive).

With `O=C(Cc1ccccc1)OCCc1ccccc1`, the “activity, negative = cytotoxic” value was 9.69% (inactive).

In the case of `Nc1ccccc1C(=O)OCC(O)CO` (stereo not given), the “activity, negative = cytotoxic” value is 4.51% (inactive).

As to `Cc1cnc(C2=NC(C)(C(C)C)C(=O)N2)c(C(=O)O)c1` (stereo not given), the “activity, negative = cytotoxic” value is 0.877% (inactive).

As for `CCOP(=S)(OCC)SCSc1cc(Cl)ccc1Cl`, the “activity, negative = cytotoxic” value is 6.61% (inactive).

`C=CCN1C[C@H](C)N([C@H](c2ccc(C(=O)N(CC)CC)cc2)c2cccc(OC)c2)C[C@H]1C`: the “activity, negative = cytotoxic” value is -33.1% (inactive).

As for `CC(C)c1ccc(NC(=O)N(C)C)cc1`, the “activity, negative = cytotoxic” value is -7.29% (inactive).

Regarding `OCC1CO1` (stereo not given), the “activity, negative = cytotoxic” value was 4.11% (inactive).

Turning to `CC(C)OC(=O)Cc1ccccc1`, the “activity, negative = cytotoxic” value was 0.301% [at 78.8 µM] (inactive).

For `C=C(C)C(=O)OCCCCOC(=O)C(=C)C`, the “activity, negative = cytotoxic” value was 0.41% (inactive).

For `Clc1ccc(Cl)c(Cl)c1`, the “activity, negative = cytotoxic” value is 14% (inactive).

As to `COc1ccc(C(O)(c2cncnc2)C2CC2)cc1` (stereo not given), the “activity, negative = cytotoxic” value was 11.1% (inactive).

Regarding `CN(C1CCCCC1)C1CCCCC1`, the “activity, negative = cytotoxic” value was -9.42% (inactive).

`O=C1NC(=O)C(=O)C(=O)N1`: the “activity, negative = cytotoxic” value is 9.69% [at 78.8 µM] (inactive).

For `CCCC[N+](CCCC)(CCCC)CCCC`, the “activity, negative = cytotoxic” value was -2.03% (inactive).

With `CC1(C)CC(=O)CC(C)(C)N1[O]`, the “activity, negative = cytotoxic” value was -6.14% (inactive).

Consider `Nc1c(Br)cc(Br)c2c1C(=O)c1ccccc1C2=O`, for which the “activity, negative = cytotoxic” value was -5.51% [at 28.5 µM] (inactive).

In the case of `CC(C)C1(C)N=C(c2ncccc2C(=O)O)NC1=O` (stereo not given), the “activity, negative = cytotoxic” value was -1.23% (inactive).

Take `CC(C)(C)NCC(O)c1ccccc1Cl` (stereo not given): the “activity, negative = cytotoxic” value is -1.58% (inactive).

Consider `CCCC(C)(COC(N)=O)COC(=O)NC(C)C` (stereo not given), for which the “activity, negative = cytotoxic” value was 6.31% (inactive).

Regarding `CCCN(CCC)C(=O)Cc1c(-c2ccc(Cl)cc2)nc2ccc(Cl)cn12`, the “activity, negative = cytotoxic” value was -21.8% (inactive).

In the case of `C=CC(=O)OCC`, the “activity, negative = cytotoxic” value is -15.2% [at 78.8 µM] (inactive).

As for `CC(=O)OC(c1ccccc1)C(Cl)(Cl)Cl` (stereo not given), the “activity, negative = cytotoxic” value was -19.2% (inactive).

In the case of `C[C@H]1O[C@H](OC2[C@@H](O)[C@@H](O)C(O)[C@H](O)[C@H]2O)[C@@H](N)C[C@@H]1N=C(N)C(=O)O` (stereo not given in full), the “activity, negative = cytotoxic” value is 3.07% (inactive).

Turning to `Clc1ccc2ccccc2c1`, the “activity, negative = cytotoxic” value is -14.9% [at 78.8 µM] (inactive).

As to `C1CS1`, the “activity, negative = cytotoxic” value is 3.25% [at 78.8 µM] (inactive).

Take `NC(=O)CF`: the “activity, negative = cytotoxic” value is 8.58% (inactive).

In the case of `CCc1cnc(C2=NC(C)(C(C)C)C(=O)N2)c(C(=O)O)c1` (stereo not given), the “activity, negative = cytotoxic” value was -3.36% (inactive).

For `C[CH2][Hg][S]c1ccccc1C(=O)O`, the Potency was 3.47 µM (active) and 6.01 µM (active).

`CCC1(C2=NCCN2)Cc2ccccc2O1` (stereo not given): the “activity, negative = cytotoxic” value was 4.3% (inactive).

As for `COCc1cnc(C2=NC(C)(C(C)C)C(=O)N2)c(C(=O)O)c1` (stereo not given), the “activity, negative = cytotoxic” value is 3.35% (inactive).

For `O=C(O)c1cc(Cl)ccc1Cl`, the “activity, negative = cytotoxic” value was -0.0031% (inactive).

On to `SCc1ccccc1`, for which the “activity, negative = cytotoxic” value was 8.85% [at 78.8 µM] (inactive).

On to `C=CCc1ccc(OC(=O)Cc2ccccc2)c(OC)c1`, for which the “activity, negative = cytotoxic” value was 3.93% (inactive).

In the case of `CCCCC1C(=O)NC(=O)N(C2CCCCC2)C1=O` (stereo not given), the “activity, negative = cytotoxic” value is -1.09% (inactive).

For the compound `CCC1(CC)C(=O)NC(=O)NC1=O`, the “activity, negative = cytotoxic” value is 0.472% (inactive).
